# Bioassay records deposited in PubChem BioAssay by National Center for Advancing Translational Sciences (NCATS).
# A selection: hits, their analogues and other compounds. The true share with any hit is near 11%.
# Pf growth 96h: Primary qHTS for delayed death inhibitors of the malarial parasite plastid, 96 hour incubation; P. falciparum luciferase reporter growth, 96 h; Potency, µM (series often up to 28.7 µM), without a hit: at the highest dose activity change, negative = inhibition, hits mostly inhibitors; 320,000 compounds, 6.9% hits; AID 504834, 2011
#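 Two parasite generations (96 h, 37 C, 5% CO2) of compound exposure in infected erythrocytes (0.05% parasitemia, 2% hematocrit). Luciferase-reporter P. falciparum; decreased luminescence indicates inhibited growth, aimed at apicoplast-acting delayed death.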
# HCV inhibitor: qHTS Assay for Inhibitors of Hepatitis C Virus (HCV); Huh7.5.1 HCVcc-Cre infection, luciferase reporter, 44 h; Potency, µM (doses to about 41.8 µM), inactives show top-dose activity change, negative = inhibition, hits mostly inhibitors; 340,000 compounds, 3.4% hits; AID 651820, 2012
#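 A cell-based infection assay in which seeded cells (1,000 per well) receive test compound after 4 h, are inoculated with HCVcc-Cre at approximately 0.5 moi, and are incubated 44 h before luminescence detection.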
# AMA1 RON2 block: qHTS for Inhibitors of AMA1-RON; Towards Development of Antimalarial Drug Lead: Primary Screen; Plasmodium falciparum AMA1 (3D7) - RON2 peptide interaction; AlphaScreen AMA1-biotinylated RON2 peptide binding; Potency, µM (doses to about 58.2 µM), inactives show top-dose activity change, negative = inhibition, hits mostly inhibitors; 360,000 compounds, 0.2% hits; AID 720542, 2013;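 further: 0% = vehicle wells and -100% = peptide control; nearly all actives have a fitted effect of over 45% in size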
#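 AMA1 (3D7) with his tag at 25 nM final met compounds first, then biotinylated RON2 peptide at 25 nM; detection used donor plus acceptor beads, 10 µg/mL apiece, read by AlphaScreen after 30 min at room temperature.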
# Pf growth 48h: Primary qHTS for delayed death inhibitors of the malarial parasite plastid, 48 hour incubation; Potency, µM (highest dose often 28.7 µM), without a hit: at the highest dose activity change, negative = inhibition, actives largely listed as inhibitors; AID 504832, 2011; 310,000 compounds, 5.9% hits; P. falciparum luciferase growth in erythrocytes, 48 h
#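 Parasite viability was followed by luminescence of a genomically integrated firefly luciferase. Cultures held 0.1% parasitemia at 2% hematocrit (final), incubated under 5% CO2 at 37 C.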
# AmpC no deterg: qHTS Inhibitors of AmpC Beta-Lactamase (assay without detergent); P00811; AmpC nitrocefin hydrolysis, absorbance 480 nm, 0.0001% Triton; Potency, µM (top dose mostly 57.1 µM), for inactives: top-dose activity change, negative = inhibition, usual class: inhibitors; 330,000 compounds, 0.52% hits; AID 485341, 2010;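 further: plate controls were no compound for no effect and no enzyme for full effect; nearly all actives have a fitted effect of over 20% in size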
# Target sequence (P00811 whole entry, looked up): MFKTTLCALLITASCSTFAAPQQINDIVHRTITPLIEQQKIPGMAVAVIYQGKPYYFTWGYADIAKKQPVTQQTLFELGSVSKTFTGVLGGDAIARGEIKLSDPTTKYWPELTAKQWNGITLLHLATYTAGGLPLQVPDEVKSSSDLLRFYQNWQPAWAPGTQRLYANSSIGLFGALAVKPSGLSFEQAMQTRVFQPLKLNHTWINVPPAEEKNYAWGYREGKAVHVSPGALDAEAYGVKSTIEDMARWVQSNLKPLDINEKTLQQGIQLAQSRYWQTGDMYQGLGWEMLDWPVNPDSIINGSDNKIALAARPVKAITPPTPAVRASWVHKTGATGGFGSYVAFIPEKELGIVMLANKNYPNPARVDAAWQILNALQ
#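 AmpC (5.3 nM in the dispensed reagent) in 20 mM phosphate pH 7.0 with 0.01% (detergent screen) or 0.0001% Triton X-100 was preincubated with compounds for 15 min at room temperature. Nitrocefin was then added from an 800 uM solution, and hydrolysis was followed at 480 nm.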
# AmpC detergent: qHTS Inhibitors of AmpC Beta-Lactamase (assay with detergent). P00811. AmpC hydrolysis of nitrocefin, absorbance 480 nm, 0.01% Triton. Potency, µM (series often up to 114 µM), without a hit: at the top dose activity change, negative = inhibition, actives largely listed as inhibitors. 370,000 compounds, 0.041% hits. AID 485294, 2010;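 further: 0% = no-compound wells and -100% = no-enzyme wells; nearly all actives have a fitted effect of over 25% in size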
#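 AmpC (5.3 nM in the dispensed reagent) in 20 mM phosphate pH 7.0 with 0.01% (detergent screen) or 0.0001% Triton X-100 was preincubated with compounds for 15 min at room temperature. Nitrocefin was then added from an 800 uM solution, and hydrolysis was followed at 480 nm.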
# Starred values were filed as active, the others as inactive; ? = inconclusive; / = no result given; [ ] = dose if it differs, or a comment. The call rests on the fitted dose curve; in most records, active means well fitted curve in the direction sought with a large enough effect; inconclusive means small, poorly fitted or top-dose-only effect, or another doubt; inactive means no such curve, though single readings can be large; an effect the other way counts as inactive or inconclusive. Unless noted, on the % scale 0 is the no-effect control and ±100 the full control effect; potency means the concentration at half of the fitted maximal effect.
SMILES,Pf growth 96h,HCV inhibitor,AMA1 RON2 block,Pf growth 48h,AmpC no deterg,AmpC detergent
CCCCCCN(C(=O)CCCCCN1C(=O)NC(c2ccc(-c3ccccc3)cc2)C(C(=O)OCc2ccccc2)=C1C)C(C(=O)NCCCC)c1ccccc1 (centres undefined),1.9µM*,/,/,2.6µM*,-8%,4%
N#Cc1c(NC(=O)COC(=O)c2ccc(O)cc2O)sc2c1CCC2,?,7.1µM*,-1%,16%,-23%,-9%
O=C(Nc1ccccc1F)N(Cc1ccc(F)cc1)Cc1nc2ccccc2c(=O)[nH]1,?,-26%,70%,4%,145%,-3%
CCOC(=O)C1CCCN(S(=O)(=O)c2ccc3[nH]c(=O)oc3c2)C1 (centres undefined),/,/,/,/,/,-7%
Cc1ccc(CN2CCN(/N=C/c3ccc(C)s3)CC2)cc1,?,4%,25µM*,19%,-29%,?
O=C(OCc1ccccc1)N1CCC2CC1c1cc(-c3ccccc3)ccc12 (centres undefined),/,-17%,-3%,/,/,/
CCn1c(=O)n(CC)c2cc(N3CCCC3)c(NC(=O)c3cc(Br)ccc3OC)cc21,?,?,-6%,9.3µM*,136%,1%
COC(=O)c1ccc(NC(=O)Nc2cccc(F)c2)cc1,11%,10µM*,24%,335%,-23%,6%
Cc1c(Cl)cccc1-c1ccc(/C=N/n2cnnc2)o1,8.3µM*,6%,-2%,/,19%,-12%
COc1ccc(/C=N\NC(=O)c2ccccc2Cl)cc1COc1c(F)c(F)c(F)c(F)c1F,22%,2.2µM*,15%,5%,-28%,?
COCc1c(Br)c(C)nc2sc3c(=O)n(-c4cccc(Br)c4)nnc3c12,/,/,/,/,/,3%
CN(C)c1ccc(CNC(=O)CCn2c(=O)c3cccn3c3ccc(F)cc32)cc1,/,/,/,/,/,4%
Cc1cccc(NC(=O)Nc2ccc3c(c2)N(C)C(=O)CS3)n1,10µM*,-11%,4%,/,-6%,-9%
C=CCn1c(SCCCCCC)nc(O)cc1=O,6.6µM*,-4%,2%,-6%,-22%,2%
C=C(C)CNC(=S)Nc1cccc2cnccc12,-17%,?,-9%,6%,-22%,?
CC(Sc1oc(-c2cccs2)nc1S(=O)(=O)c1ccccc1)c1ccccc1 (centres undefined),/,/,/,/,/,11%
CC1(C)Cc2cccc(OCC(=O)N3CCN(c4ccc(F)cc4)CC3)c2O1,?,-8%,-10%,12µM*,88%,?
CC(C)C(=O)OCC(=O)[C@@]12OC(C3CCCCC3)O[C@@H]1CC1C3CCC4=CC(=O)C=C[C@]4(C)C3[C@@H](O)C[C@@]12C (some centres undefined),0.76µM*,/,/,0.67µM*,/,/
COc1ccc(OC)c(CCNC(=O)CCCn2c(=O)c3cccn3c3ccc(F)cc32)c1,/,/,/,/,/,16%
CC(=O)C1=C(C)N=c2s/c(=C/c3ccc4c(c3)OCO4)c(=O)n2C1c1ccc(N(C)C)cc1 (centres undefined),/,-3%,-1%,/,/,/
Cc1ccc(CN2CCN(C)CC2)c(C)c1,2.9µM*,2%,6%,16%,-12%,-12%
Cc1cccc(NC(=O)CCNS(=O)(=O)c2ccc3c(c2)CCN3C(=O)C2CC2)c1,/,/,/,/,/,1%
COc1ccc(C)cc1NC(=O)CCNC(=O)c1ccco1,15%,1%,-11%,?,-15%,4%
CN(CCOc1cccc(C(F)(F)F)c1)Cc1ccccc1,?,5%,-17%,25%,-2%[2.29 µM],-3%
CC(=O)Nc1ccc(S(=O)(=O)N2CCc3c(Cl)cccc3C2)cc1,15µM*,?,17%,/,-3%,?
SMILES,Pf growth 96h,HCV inhibitor,AMA1 RON2 block,Pf growth 48h,AmpC no deterg,AmpC detergent
Fc1ccc(F)c(CNc2ncnc3cc(Cl)ccc23)c1,?,?,1%,?,-24%,-1%
O=C(COc1ccc(Cl)cc1)NCC(c1ccco1)S(=O)(=O)c1ccc(F)cc1 (centres undefined),/,/,/,/,/,-3%
Nc1nnnn1/N=C/c1ccccc1,37%,12%,15%,9%,-18%,1%
O=C(CCC(=O)N1CCN(c2ccc(O)cc2)CC1)c1cccs1,7.4µM*,-14%,-4%,13µM*,-9%,5%
CN(C)c1ccc(C=c2c3cc([N+](=O)[O-])ccc3n3c2cc(-c2ccccc2)[n+]3C)cc1,/,?,8.9µM*,/,/,/
Cc1ccc2c(CC(=O)N(Cc3cccc(Cl)c3)C3CCS(=O)(=O)C3)coc2c1 (centres undefined),/,/,/,/,/,1%
CCO[C@H]1OC(C(=O)N2CCN(Cc3ccc4c(c3)OCO4)CC2)=C[C@@H](C)[C@@H]1CCCO,3%,-26%,-5%,-1%,88%,-2%
CC1CC2(CCCCC2)Nc2ccc3ccccc3c21 (centres undefined),-21%,-4%,-9%,10µM*,-16%,-12%
CCN(CC(=O)Nc1ccc(OC)cc1)C(=O)c1cc(S(=O)(=O)N(C)C)ccc1N1CCCC1,-9%,11µM*,0%,?,30%,-12%
CCOc1ccc(CC(=O)NCC(c2cccs2)S(=O)(=O)c2ccc(F)c(C)c2)cc1 (centres undefined),/,/,/,/,/,6%
